Several values for one entry are separate records, joined by “and”; a condition that tells them apart may be missing. Equal values may be shown once. Inconclusive results are not listed. A call without a number means that no potency is given here. More than one record can exist for a structure, and the calls need not agree. Activity calls are given as the source filed them. Unless noted, calls follow the shape of the dose curve; as a rule, active = well fitted curve in the direction sought with a large enough effect in the repeat runs; inconclusive = weak or mixed curves; inactive = no such curve, though single readings can be large; an effect the other way counts as inactive or inconclusive.
How the values were obtained:
[1] = qHTS assay to identify aromatase inhibitors - cell viability counter screen (AID 743084);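 also: cells stimulated with testosterone during compound exposure; nearly all actives have a fitted effect of over 55% in size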; also: potency is read from the fitted curve at half-maximal effect
[2] = target: Aryl hydrocarbon receptor (Homo sapiens) (UniProt P35869); assay: qHTS assay to identify small molecule that activate the aryl hydrocarbon receptor (AhR) signaling pathway (AID 743085); also: nearly all actives have a fitted effect of over 15% in size; also: potency is read from the fitted curve at half-maximal effect;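 as to activation: HG2L7.5c1 human HepG2 liver cells with stably integrated DRE-driven firefly reporter; series mostly up to about 70 µM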
Aryl hydrocarbon receptor (Homo sapiens), sequence (P35869 whole entry, looked up): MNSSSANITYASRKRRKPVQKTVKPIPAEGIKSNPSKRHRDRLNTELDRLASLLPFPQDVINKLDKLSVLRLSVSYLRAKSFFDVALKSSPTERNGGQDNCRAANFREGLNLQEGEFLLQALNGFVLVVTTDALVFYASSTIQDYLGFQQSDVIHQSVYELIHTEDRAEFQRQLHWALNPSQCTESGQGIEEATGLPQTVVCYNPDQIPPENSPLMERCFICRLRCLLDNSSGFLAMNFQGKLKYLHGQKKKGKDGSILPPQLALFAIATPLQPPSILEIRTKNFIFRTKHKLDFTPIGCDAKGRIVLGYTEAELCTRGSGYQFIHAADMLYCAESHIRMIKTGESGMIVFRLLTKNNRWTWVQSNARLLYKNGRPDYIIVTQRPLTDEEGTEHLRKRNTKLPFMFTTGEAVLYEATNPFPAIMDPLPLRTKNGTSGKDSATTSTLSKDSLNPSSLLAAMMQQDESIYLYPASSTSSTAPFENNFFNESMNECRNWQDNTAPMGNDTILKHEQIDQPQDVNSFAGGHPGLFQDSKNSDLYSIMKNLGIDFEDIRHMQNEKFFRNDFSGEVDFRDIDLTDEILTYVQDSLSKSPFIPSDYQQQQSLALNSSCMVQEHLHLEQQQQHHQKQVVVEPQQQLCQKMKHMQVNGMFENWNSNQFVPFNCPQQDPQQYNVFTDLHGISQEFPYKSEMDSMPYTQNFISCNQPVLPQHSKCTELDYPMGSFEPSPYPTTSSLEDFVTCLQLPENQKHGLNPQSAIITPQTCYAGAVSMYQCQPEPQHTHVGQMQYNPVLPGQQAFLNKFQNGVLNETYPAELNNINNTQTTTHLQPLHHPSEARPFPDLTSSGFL
In short: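 Reporter assay in engineered HepG2 line HG2L7.5c1, whose plasmid carries twenty dioxin responsive elements upstream of firefly luciferase. Treatment lasted 24 h at 37C; ONE-Glo luminescence gauged induction.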

[3] = qHTS assay to identify small molecule that activate the aryl hydrocarbon receptor (AhR) signaling pathway - cell viability counter screen (AID 743086);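 also: HepG2 liver cells carrying the AhR DRE luciferase reporter; series mostly up to about 70 µM; nearly all actives have a fitted effect of over 45% in size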
In short: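 Cytotoxicity counter screen: CellTiter-Fluor signal (30 min, 37 C) in 4000 HepG2 cells/well carrying the DRE-luciferase reporter, following 24 h compound exposure at 37 C.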

[4] = target: Peroxisome proliferator-activated receptor gamma (Homo sapiens) (UniProt P37231); assay: qHTS assay to identify small molecule agonists of the peroxisome proliferator-activated receptor gamma (PPARg) signaling pathway (AID 743094; active = well fitted activation curve with a large enough effect in the signal ratio in the repeat runs, not every such curve was filed as active; the % refers to the signal ratio; also: potency is read from the fitted curve at half-maximal effect)
Peroxisome proliferator-activated receptor gamma (Homo sapiens), sequence (P37231 whole entry, looked up): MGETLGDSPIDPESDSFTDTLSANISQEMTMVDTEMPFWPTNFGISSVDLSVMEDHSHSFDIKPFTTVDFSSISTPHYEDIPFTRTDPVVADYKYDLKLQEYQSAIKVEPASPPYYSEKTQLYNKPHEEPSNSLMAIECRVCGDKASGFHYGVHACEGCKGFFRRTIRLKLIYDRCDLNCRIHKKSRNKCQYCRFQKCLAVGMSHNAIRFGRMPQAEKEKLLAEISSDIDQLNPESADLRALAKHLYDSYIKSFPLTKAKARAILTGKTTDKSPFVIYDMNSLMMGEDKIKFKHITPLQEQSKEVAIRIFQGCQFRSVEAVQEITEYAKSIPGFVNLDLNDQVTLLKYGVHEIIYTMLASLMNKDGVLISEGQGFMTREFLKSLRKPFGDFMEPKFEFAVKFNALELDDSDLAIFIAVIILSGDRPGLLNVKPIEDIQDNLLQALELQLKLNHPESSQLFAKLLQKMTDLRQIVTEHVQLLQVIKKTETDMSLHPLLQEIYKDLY
In short: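 Reporter activation was scored by fluorescence of cleaved LiveBLAzer B/G substrate (1 h, room temperature) in PPARg-bla HEK293H cells previously treated 17 h at 37C with DMSO-dissolved compounds.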

[5] = qHTS assay for small molecule agonists of the antioxidant response element (ARE) signaling pathway - cell viability counter screen (AID 743203; calls by dose curve; also: nearly all actives have a fitted effect of over 55% in size; also: potency is read from the fitted curve at half-maximal effect)
In short: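 Viability counter screen: stably transfected ARE-bla HepG2 line, 16 hrs compound exposure at 37C/5% CO2, ATP-based CellTiter-Glo luminescence measured in the reporter wells.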

[6] = qHTS assay for small molecule activators of the heat shock response signaling pathway - cell viability counter screen (AID 743209); also: nearly all actives have a fitted effect of over 50% in size; also: potency is read from the fitted curve at half-maximal effect
In short: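 Viability of HSE-bla HeLa cells is measured with CellTiter-Glo in the wells already used for the reporter read. Compound exposure lasts 5 h at 37 C, and luminescence is read after 30 min at room temperature.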

[7] = qHTS assay to identify small molecule antagonists of the peroxisome proliferator-activated receptor gamma (PPARg) signaling pathway - cell viability counter screen (AID 743194); conditions: Potency: co-treated with 50 nM rosiglitazone unless noted; also: nearly all actives have a fitted effect of over 55% in size; also: potency is read from the fitted curve at half-maximal effect
In short: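 Viability was measured as CellTiter-Glo luminescence in GeneBLAzer PPARg UAS-bla HEK293H cells. These cells had been exposed 17 h at 37 C to compounds together with rosiglitazone at 50 nM final, with the beta-lactamase readout taken in the same wells.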

[8] = qHTS assay for small molecule agonists of the antioxidant response element (ARE) signaling pathway (AID 743202; active = well fitted activation curve with a large enough effect in the signal ratio in the repeat runs, not every such curve was filed as active; the % refers to the signal ratio; also: potency is read from the fitted curve at half-maximal effect)
In short: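 Beta-lactamase reporter activity, read as fluorescence intensity, reflects ARE/Nrf2 pathway induction in HepG2 cells after 16 h compound exposure at 37 C; substrate loading was 2 h at room temperature.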

[9] = qHTS assay for small molecule activators of the heat shock response signaling pathway (AID 743210; active = well fitted activation curve with a large enough effect in the signal ratio in the repeat runs, with a control signal flat, not every such curve was filed as active; the % refers to the signal ratio;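 also: HeLa cells with beta-lactamase reporter driven by heat shock elements; series mostly up to about 63 µM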)
In short: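 Fluorescence from a cleaved B/G FRET substrate (2.5 h, room temp) reports HSE-driven beta-lactamase in HeLa cells treated 5 h at 37 C with DMSO-dissolved compounds.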

[10] = target: Peroxisome proliferator-activated receptor gamma (Homo sapiens) (UniProt P37231); assay: qHTS assay to identify small molecule antagonists of the peroxisome proliferator-activated receptor gamma (PPARg) signaling pathway (AID 743191; calls by dose curve; also: nearly all actives have a fitted effect of over 30% in size; also: potency is read from the fitted curve at half-maximal effect)
In short: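 Beta-lactamase reporter under UAS control in HEK293H PPARg-bla cells; compound treatment 17 h at 37C. Read-out: fluorescence intensity after 1 h room-temperature incubation with LiveBLAzer B/G FRET substrate.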

For O=c1oc2ccccc2c(O)c1C(CC(O)c1ccc(-c2ccc(Br)cc2)cc1)c1ccccc1 (stereo not drawn), the Potency [1] was “inactive”, the Potency [2] was “inactive” and the Potency [3] was “inactive”. For the same molecule, the Potency [4] was 601 nM (active) and 1.04 µM (active), the Potency [5] was “inactive” and the Potency [6] was 41.3 µM (active).

With COP(=S)(OC)Oc1ccc([N+](=O)[O-])cc1 the Potency [1] was “inactive”, the Potency [2] was “inactive” and the Potency [3] was “inactive”. The Potency [4] was “inactive”, the Potency [7] was “inactive” and the Potency [5] was “inactive”. For the same molecule, the Potency [6] was “inactive”.

In the case of CC1(C)C(C=C(Cl)Cl)C1C(=O)OC(C#N)c1cccc(Oc2ccccc2)c1 (stereo not drawn), the Potency [1] is reported as “inactive”, the Potency [2] is reported as “inactive” and the Potency [3] is reported as “inactive”. The Potency [4] was “inactive”, the Potency [7] was “inactive” and the Potency [5] was “inactive”. For the same molecule, the Potency [6] was “inactive”.

With CCCCN(CC)c1c([N+](=O)[O-])cc(C(F)(F)F)cc1[N+](=O)[O-] the Potency [1] was “inactive”, the Potency [2] was “inactive” and the Potency [3] was “inactive”. For the same molecule, the Potency [4] was “inactive”, the Potency [7] was “inactive” and the Potency [8] was “inactive”. The Potency [5] was “inactive”, the Potency [6] was “inactive” and the Potency [9] was “inactive”.

In the case of Brc1ccc(Oc2cc(Br)c(Br)cc2Br)c(Br)c1, the Potency [1] is reported as “inactive”, the Potency [2] is reported as “inactive” and the Potency [3] is reported as “inactive”. For the same molecule, the Potency [4] was “inactive”, the Potency [7] was “inactive” and the Potency [8] was “inactive”. The Potency [6] was “inactive” and the Potency [9] was “inactive”.

With O=[N+]([O-])c1cccc2ccccc12 the Potency [1] was “inactive”, the Potency [2] was “inactive” and the Potency [3] was “inactive”. For the same molecule, the Potency [4] was “inactive”, the Potency [7] was “inactive” and the Potency [8] was “inactive”. For the same molecule, the Potency [5] was “inactive”, the Potency [6] was “inactive” and the Potency [9] was “inactive”.

For CCOC(=S)S, the Potency [2] was “inactive”, the Potency [3] was “inactive” and the Potency [7] was “inactive”. For the same molecule, the Potency [8] was “inactive”, the Potency [5] was “inactive” and the Potency [6] was 17.4 µM (active).

For C=CCc1ccc2c(c1)OCO2, the Potency [1] was “inactive”, the Potency [3] was “inactive” and the Potency [4] was “inactive”. For the same molecule, the Potency [7] was “inactive”, the Potency [8] was “inactive” and the Potency [5] was “inactive”. The Potency [6] was “inactive”.

For O=C(CCl)c1ccccc1, the Potency [1] was “inactive and 61.1 µM (active)”, the Potency [2] was “inactive” and the Potency [3] was “inactive”. For the same molecule, the Potency [7] was “inactive”, the Potency [5] was “inactive” and the Potency [6] was “inactive and 24.5 µM (active)”.

In the case of CN(C)c1ccc(C(=O)c2ccc(N(C)C)cc2)cc1, the Potency [1] is reported as “inactive”, the Potency [2] is reported as 428 nM (active) and 3.86 µM (active) and the Potency [7] is reported as “inactive”. The Potency [5] was “inactive” and the Potency [6] was “inactive”.

In the case of S=C1NCCN1, the Potency [1] is reported as “inactive”, the Potency [2] is reported as “inactive” and the Potency [3] is reported as “inactive”. For the same molecule, the Potency [8] was “inactive”, the Potency [5] was “inactive” and the Potency [6] was “inactive”.

In the case of O=C(O)C(F)(F)C(F)(F)C(F)(F)C(F)(F)C(F)(F)C(F)(F)C(F)(F)F, the Potency [1] is reported as “inactive”, the Potency [2] is reported as “inactive” and the Potency [3] is reported as “inactive”. For the same molecule, the Potency [7] was “inactive”, the Potency [8] was 27.3 µM (active) and 21.6 µM (active) and the Potency [5] was “inactive”. The Potency [6] was “inactive”.

In the case of CCc1cccc(CC)c1N(COC)C(=O)CCl, the Potency [2] is reported as “inactive”, the Potency [3] is reported as “inactive” and the Potency [8] is reported as 4.19 µM (active) and 4.86 µM (active). The Potency [5] was “inactive” and the Potency [6] was “inactive”.

In the case of CC(C)c1ccc(CO)cc1, the Potency [1] is reported as “inactive”, the Potency [3] is reported as “inactive” and the Potency [4] is reported as “inactive”. The Potency [7] was “inactive”, the Potency [8] was “inactive” and the Potency [5] was “inactive”. The Potency [6] was “inactive”.

With C1=Cc2cccc3cccc1c23 the Potency [1] was “inactive”, the Potency [3] was “inactive” and the Potency [4] was “inactive”. The Potency [7] was “inactive”, the Potency [5] was “inactive” and the Potency [6] was “inactive”.

For CCOc1cc(C=O)ccc1O, the Potency [3] was “inactive”, the Potency [7] was “inactive” and the Potency [8] was “inactive”. For the same molecule, the Potency [5] was “inactive”, the Potency [6] was “inactive” and the Potency [9] was “inactive”.

For O=Cc1ccco1, the Potency [1] was “inactive”, the Potency [2] was “inactive” and the Potency [3] was “inactive”. For the same molecule, the Potency [7] was “inactive”, the Potency [8] was “inactive” and the Potency [5] was “inactive”. The Potency [6] was “inactive” and the Potency [9] was “inactive”.

With N#Cc1cc(Br)c(O)c(Br)c1 the Potency [1] was “inactive”, the Potency [3] was “inactive” and the Potency [4] was “inactive”. For the same molecule, the Potency [10] was 54.9 µM (active) and 21.1 µM (active), the Potency [7] was “inactive” and the Potency [5] was “inactive”. The Potency [6] was “inactive”.

With C#CCOS(=O)OC1CCCCC1Oc1ccc(C(C)(C)C)cc1 (stereo not drawn) the Potency [1] was 21.7 µM (active) and 6.86 µM (active), the Potency [2] was “inactive” and the Potency [3] was “inactive”. For the same molecule, the Potency [10] was 43.6 µM (active), the Potency [7] was 2.45 µM (active) and the Potency [8] was 970 nM (active) and 1.72 µM (active). The Potency [5] was “inactive”, the Potency [6] was “inactive” and the Potency [9] was “inactive”.

For Oc1cc(Cl)ccc1Oc1ccc(Cl)cc1Cl, the Potency [1] was “inactive and 22.2 µM (active)”, the Potency [2] was “inactive and 21 µM (active)” and the Potency [4] was “inactive”. For the same molecule, the Potency [7] was 6.31 µM (active), the Potency [5] was 27.9 µM (active) and the Potency [6] was 30.7 µM (active) and 29.8 µM (active).

With NNC(=S)NN the Potency [1] was “inactive”, the Potency [3] was “inactive” and the Potency [4] was “inactive”. The Potency [7] was “inactive”, the Potency [8] was “inactive” and the Potency [5] was “inactive”. The Potency [6] was “inactive”.

With CC(C)N(C(=O)SCC(Cl)=C(Cl)Cl)C(C)C the Potency [3] was “inactive”, the Potency [7] was “inactive” and the Potency [8] was “inactive”. The Potency [5] was “inactive” and the Potency [6] was “inactive”.

In the case of O=C1C=CC(=O)C=C1, the Potency [1] is reported as “inactive”, the Potency [2] is reported as “inactive” and the Potency [3] is reported as “inactive”. The Potency [4] was “inactive”, the Potency [5] was “inactive” and the Potency [6] was “inactive”. The Potency [9] was “inactive”.

In the case of c1cc(OCC2CO2)ccc1Cc1ccc(OCC2CO2)cc1 (stereo not drawn), the Potency [3] is reported as “inactive”, the Potency [8] is reported as 61.4 µM (active) and 61.1 µM (active) and the Potency [5] is reported as “inactive”. The Potency [6] was “inactive”.

With Oc1c(Cl)c(Cl)c(Cl)c(Cl)c1Cl the Potency [1] was “inactive”, the Potency [2] was 3.37 µM (active) and the Potency [3] was “inactive”. The Potency [6] was “inactive” and the Potency [9] was “inactive”.

With CCOCN(C(=O)CCl)c1c(C)cccc1CC the Potency [2] was “inactive”, the Potency [3] was “inactive” and the Potency [4] was “inactive”. The Potency [7] was “inactive” and the Potency [5] was 14.5 µM (active) and 21.7 µM (active).

With C=CC(=O)OCCO the Potency [3] was “inactive”, the Potency [7] was “inactive” and the Potency [5] was “inactive”. For the same molecule, the Potency [6] was “inactive” and the Potency [9] was “inactive”.

In the case of Nc1ccncc1, the Potency [1] is reported as “inactive”, the Potency [2] is reported as “inactive” and the Potency [3] is reported as “inactive”. For the same molecule, the Potency [7] was “inactive”, the Potency [8] was “inactive” and the Potency [5] was “inactive”. For the same molecule, the Potency [6] was “inactive”.

With Nc1ccc(Cl)cc1N the Potency [1] was “inactive”, the Potency [2] was 11.3 µM (active) and 13.7 µM (active) and the Potency [4] was “inactive”. The Potency [7] was “inactive”, the Potency [5] was “inactive and 6.11 µM (active)” and the Potency [6] was “inactive”.

For C[C@]12CCC(=O)C[C@@H]1CC[C@@H]1[C@@H]2CC[C@]2(C)[C@@H](O)CC[C@@H]12, the Potency [1] was “inactive”, the Potency [2] was “inactive” and the Potency [3] was “inactive”. The Potency [7] was “inactive”, the Potency [8] was 27 µM (active) and the Potency [5] was “inactive”. For the same molecule, the Potency [6] was “inactive”.

With CCC(C)c1ccc(O)cc1 (stereo not drawn) the Potency [3] was “inactive”, the Potency [7] was “inactive” and the Potency [8] was “inactive”. The Potency [5] was “inactive”, the Potency [6] was “inactive” and the Potency [9] was “inactive”.

For CCCCOCCOP(=O)(OCCOCCCC)OCCOCCCC, the Potency [1] was “inactive”, the Potency [3] was “inactive” and the Potency [4] was “inactive”. For the same molecule, the Potency [10] was “inactive”, the Potency [7] was “inactive” and the Potency [5] was “inactive”. For the same molecule, the Potency [6] was “inactive”.

Source: PubChem BioAssay (Tox21)
